Laboratory results published in PubChem BioAssay AID1030 (National Center for Advancing Translational Sciences (NCATS), 2008).
In all, about 220,000 compounds went through this assay and about 16,000 (7.3%) were called active. Entries that show only a call come without a potency. Inconclusive results (about 25%) are left out. The call rests on the fitted dose curve; in most records, active means well fitted inhibition curve with a large enough effect (not every such curve was filed as active); inconclusive means small, poorly fitted or top-dose-only effect, or another doubt; inactive means no such curve, though single readings can be large or run the other way. Only a selection was taken, and actives are over-represented in it overall.

molecular target: Aldehyde dehydrogenase 1A1 (Homo sapiens) (UniProt P00352); experiment: qHTS Assay for Inhibitors of Aldehyde Dehydrogenase 1 (ALDH1A1); details: Purified ALDH1A1, NADH fluorescence, propionaldehyde substrate; series mostly up to 75.3 µM
Sequence (P00352 whole entry, looked up): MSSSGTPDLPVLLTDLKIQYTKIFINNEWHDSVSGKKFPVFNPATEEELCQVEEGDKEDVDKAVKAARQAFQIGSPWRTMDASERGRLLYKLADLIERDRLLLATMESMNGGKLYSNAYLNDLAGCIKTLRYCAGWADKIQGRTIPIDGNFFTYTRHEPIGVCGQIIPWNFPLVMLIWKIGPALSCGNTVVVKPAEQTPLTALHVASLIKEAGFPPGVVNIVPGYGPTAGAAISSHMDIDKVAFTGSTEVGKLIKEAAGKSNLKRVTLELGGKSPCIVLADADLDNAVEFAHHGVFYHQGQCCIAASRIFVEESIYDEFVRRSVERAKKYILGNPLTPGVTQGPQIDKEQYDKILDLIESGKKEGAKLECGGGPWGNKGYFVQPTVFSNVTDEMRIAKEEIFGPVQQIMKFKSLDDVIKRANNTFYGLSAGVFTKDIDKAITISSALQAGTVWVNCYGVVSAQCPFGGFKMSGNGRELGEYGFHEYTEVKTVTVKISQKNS
Potency means the concentration at half of the fitted maximal effect.

SMILES	Potency
Cn1nc(C(F)(F)F)cc1-c1ccc(/C=C(\C#N)C(=O)c2cccc(C(F)(F)F)c2)s1	inactive
CCN(CC)CCN(C(=O)c1cccc([N+](=O)[O-])c1)c1nc2ccc(OC)cc2s1	inactive
COC(=O)c1ccccc1NC(=O)c1ccccc1NS(C)(=O)=O	inactive
COc1cc(C(=O)OCc2ccc([N+](=O)[O-])cc2)cc(OC)c1OC	inactive
COc1ccccc1CNC(=O)c1cc(=O)c2ccccc2o1	inactive
O=c1[nH]n(-c2ccc([N+](=O)[O-])cc2)c(=O)c2ccccc12	inactive
O=C(CSc1nc(C2CC2)nc2ccccc12)Nc1ccc2c(c1)OCCO2	inactive
Cc1cccc(-n2c(C)cc(/C=N/NC(N)=S)c2C)c1	3.16 µM (active)
COC(=O)c1ccc(CN2CCN(CCCc3ccccc3)C(CCO)C2)cc1 (stereo not drawn)	inactive
CN1CCN(c2nc(Nc3ccc(O)cc3)nc3ccccc23)CC1	inactive
O=C(NCCc1ccc(F)cc1)c1n[nH]c2ccccc12	inactive
O=C(CSc1nnc(-c2ccccc2)o1)N1CCOCC1	inactive
CCC1=C/C(=C\c2ccc3c(c2)OCO3)C(=O)S1	28.2 µM (active)
O=C(NNS(=O)(=O)c1ccccc1C(F)(F)F)c1cc2ncc(C(F)(F)F)cc2s1	inactive
CC[C@@]12C=C(/C=C/c3ccccc3)[C@](CC)(C1)[C@H](c1ccccc1)CC2=O	inactive
CCCCC(=O)Nc1ccc(C(=O)Nc2cc(C(F)(F)F)ccc2Cl)cc1	inactive
CC/C(=N\NC(=S)NC(C)C)c1ccc(OC(F)F)cc1	inactive
CCCC(=O)Nc1nnc(-c2ccccc2)o1	inactive
O=C(CC1SC(=Nc2ccccc2)N(Cc2ccccn2)C1=O)Nc1cccc(Cl)c1 (stereo not drawn)	20 µM (active)
CCc1ccc(NC(=O)Nc2ccncc2)cc1	inactive
Cc1ccc(-c2n[nH]c(=S)n2/N=C/c2cc3c(cc2[N+](=O)[O-])OCO3)cc1	inactive
CCCC(=O)Nc1ccccc1N1CCN(C(=O)c2ccccc2)CC1	inactive

SMILES	Potency
O=C(NNC(=O)c1ccc(Cl)cc1Cl)c1cccs1	inactive
Cc1ccc(C)c(NC(CC(=O)c2ccccc2)C(=O)OCC(=O)c2cccs2)c1 (stereo not drawn)	7.08 µM (active)
COc1cccc(NC(=S)N(CCc2c(C)[nH]c3ccccc23)Cc2ccco2)c1	inactive
COC(=O)c1ccc(/C=N/N2C(C)CCCC2C)cc1 (stereo not drawn)	inactive
COc1cc(/C=N/O)cc(Br)c1OCc1cccc(Cl)c1	inactive
COC(=O)c1c(NC(=O)CN2C(=O)NC(CCc3ccccc3)C2=O)sc2c1CCCCC2 (stereo not drawn)	20 µM (active)
CCOC(=O)c1c(NC(=S)NC(=O)c2ccco2)sc2c1CCCC2	inactive
COc1cccc(CNC(=O)c2n[nH]c3ccccc23)c1	inactive
CC(=O)N/N=C/c1cc2c(cc1[N+](=O)[O-])OCO2	inactive
CCOc1ccc(CN2CCN(Cc3ccc(C)o3)CC2CCO)cc1 (stereo not drawn)	inactive
COc1cccc(CN(C)CC(=O)NCc2ccccc2Cl)c1OC	inactive
CN1CCN(S(=O)(=O)c2ccc(N3CCN(S(=O)(=O)c4cccs4)CC3)nc2)CC1	inactive
CCc1nc(C)cn1S(=O)(=O)c1cc([N+](=O)[O-])ccc1Cl	7.94 µM (active)
COc1cccc(Cn2c(=O)cnc3cncnc32)c1	2.51 µM (active)
O=C(COC(=O)c1ccc(O)cc1)Nc1nccs1	inactive
CC(NC(=O)Nc1ccc2c(c1)OCO2)c1ccncc1 (stereo not drawn)	inactive
O=C1CSC(c2ccccc2)N1c1nc(-c2ccc(Cl)cc2Cl)cs1 (stereo not drawn)	inactive
O=C(Cl)c1ccccc1[N+](=O)[O-]	inactive
CCOC(=O)C1CCCN(C(=O)COc2ccc(N(C)S(=O)(=O)c3ccc(C)cc3)cc2)C1 (stereo not drawn)	inactive
O=C(COc1ccc(NC(=O)c2ccccc2[N+](=O)[O-])cc1)c1ccc(F)cc1	inactive
COC(=O)CCC(=O)N1CCCC(CO)(Cc2ccccc2)C1 (stereo not drawn)	inactive
CCC(=O)NC(=S)Nc1ccc(NC(=O)c2ccco2)c(Cl)c1	3.55 µM (active)

SMILES	Potency
CCc1nnc(NC(=O)CSc2nc3ccccc3c(=O)n2CCCOC)s1	inactive
CC1=NNC(=O)C1CCC(=O)N/N=C\c1cccc(Cl)c1 (stereo not drawn)	inactive
Fc1cc(F)c2nc(N3CCOCC3)sc2c1	inactive
CC(=O)Nc1ccc(Nc2c([N+](=O)[O-])cc(S(C)(=O)=O)cc2[N+](=O)[O-])cc1	inactive
Cc1cc(N2CCN(C)CC2)nc2ccc(NC(=S)N3CCOCC3)cc12	inactive
CC(C)=C1C2CCC1C1C(=O)N(NC(=O)c3ccco3)C(=O)C21 (stereo not drawn)	inactive
CC(C)C(C)(C#N)NC(=O)CSc1nc2scc(-c3ccccc3)c2c(=O)[nH]1 (stereo not drawn)	11.2 µM (active)
O=[N+]([O-])c1ccc(N/N=C/c2ccccc2)cc1	14.1 µM (active)
CC(C)C(C)(C#N)NC(=O)CSc1nncn1-c1ccccc1 (stereo not drawn)	inactive
Cc1ccnc2nc(C(=O)OCC(=O)N(CC(C)C)CC(C)C)nn12	inactive
CC(C)NC(=S)NN=C1CCCCCCCCCCC1	inactive
C#CCN1C(=O)C(O)(CC(=O)c2cc(OC)ccc2OC)c2ccccc21 (stereo not drawn)	3.55 µM (active)
Cc1ccc(N2C(=O)SC(N(CC(=O)O)c3ccc(C)cc3)C2=O)cc1 (stereo not drawn)	inactive
CCOc1ccc(-c2nnn(CC(=O)N3CCN(c4ccc(OC)cc4)CC3)n2)cc1OCC	inactive
Cc1cccc(NC(=O)c2nnn(-c3cccc(C(F)(F)F)c3)c2N)c1	inactive
CC(C)(C)c1ccc(/C=C2\SC(=O)N=C2N)cc1	inactive
COc1ccc(CN2C(=O)CC(Cc3ccc(C)cc3)C2=O)cc1OC (stereo not drawn)	inactive
CC1=C(C)CC2C(=O)N(c3cccc4ccccc34)C(=O)C2C1 (stereo not drawn)	12.6 µM (active)
N#Cc1ccc(Oc2ccc(C(F)(F)F)cc2NC(=O)c2ccc(F)cc2)cc1	inactive
CCc1nnc(NC(=O)CCCSc2nc3ccccc3[nH]2)s1	inactive
COc1ccc(NC(=S)NCC2CCN(c3ccc(OC)cc3)C2)cc1 (stereo not drawn)	35.5 µM (active)
CC1=C/C(=N\OS(=O)(=O)c2ccccc2)C=CC1=O	11.2 µM (active)

SMILES	Potency
COc1ccc(Nc2ncc(F)c(N3CCOCC3)n2)cc1	inactive
O=C1CCCN1CCCNC(=S)Nc1ccc(F)c(Cl)c1	inactive
Cc1ccc(C(CC(=O)O)Nc2nc(N3CCCCC3)nc(N3CCCCC3)n2)cc1 (stereo not drawn)	25.1 µM (active)
CCC(C)NC(=O)c1nn(C)c(=O)c2ccccc12 (stereo not drawn)	inactive
O=P(O)(O)C(O)c1ccc2ccccc2c1 (stereo not drawn)	inactive
O=C(c1ccc(F)cc1)n1c(=S)nc2ccccn21	25.1 µM (active)
CCOc1ccc(C(=O)NC(=S)Nc2ccc(N3CCOCC3)c(Cl)c2)cc1[N+](=O)[O-]	2.51 µM (active)
C=CCN(Cc1nc(-c2cc(OC)c3c(c2)OCO3)oc1C)C1CCS(=O)(=O)C1 (stereo not drawn)	inactive
CCC1CCCCN1CCNS(=O)(=O)c1ccc2c(c1)CCN2C(C)=O (stereo not drawn)	inactive
COc1ccc(CCNC(=O)CC2SC(=Nc3cc(C)cc(C)c3)NC2=O)cc1OC (stereo not drawn)	12.6 µM (active)
Cc1ccc(OCc2n[nH]c(=S)n2-c2ccccc2)cc1	inactive
CCN(CC)S(=O)(=O)c1ccc(N(C)CCc2ccc(OC)c(OC)c2)nc1	inactive
C/C(=N\NC(=O)c1nc(C)cc(C)n1)c1ccccc1	inactive
CSc1sc(C(=O)NC(=O)NCc2cccnc2)c(C)c1-c1ccon1	inactive
CCC(C)NC(=O)CN(C1CCCCC1)S(C)(=O)=O (stereo not drawn)	inactive
N/C(=N\OC(=O)Nc1ccc(Cl)c(Cl)c1)c1ncc(C(F)(F)F)cc1Cl	25.1 µM (active)
CC1(C)CC(=O)CC2(C1)NCC(c1ccccc1Cl)c1c2[nH]c2ccccc12 (stereo not drawn)	inactive
C=CCn1c(CCNC(=O)c2ccccc2F)nnc1SCC(=O)Nc1ccc(OC)cc1	inactive
O=C(CSc1nnc(-c2cccs2)n1-c1ccccc1)NCc1ccco1	inactive
Cc1cccc(C)c1NC(=O)N1CC=C(n2c(=O)[nH]c3ccccc32)CC1	6.31 µM (active)
Cc1nc(NC(=O)c2cccc(Cl)c2)sc1-c1csc(Nc2cccc(Cl)c2)n1	inactive
CCOC(=O)c1sc(NC(=O)CSc2nc3c(c(=O)n2-c2ccccc2)SCC3)c(C(=O)OCC)c1C	inactive

SMILES	Potency
COC(=O)c1sccc1NC(=O)CCC1CCCC1	inactive
N#Cc1ccc(C(c2nnnn2CCc2ccccc2)N2CCCCCC2)cc1 (stereo not drawn)	inactive
CCCCC/C=C\CC1OC1CCCCCCCC(=O)O (stereo not drawn)	inactive
COCCNS(=O)(=O)c1cc(Br)ccc1OC	inactive
O=C1[C@@H]2C(c3cccnc3)=NO[C@@H]2C(=O)N1c1ccc(Cl)cc1Cl	3.55 µM (active)
COc1ccc(CC(N)C(=O)NC2C(O)[C@H](n3cnc4c(N(C)C)ncnc43)O[C@@H]2CO)cc1 (stereo partly drawn)	inactive
Cc1ccc(C(=O)NN(CCC#N)C2=NS(=O)(=O)c3ccccc32)cc1	inactive
O=C(c1csnn1)N1CCC[C@@]2(CCN(Cc3nccs3)C2)C1	inactive
CCN(CC)CCN1C(=O)C(=O)/C(=C(/O)c2ccccc2)C1c1ccccc1F (stereo not drawn)	inactive
O=C(CNCc1ccc(Cl)cc1)Nc1cccc(C(=O)O)c1	inactive
Cc1cc(C)cc(N(CC(=O)NCCSCc2ccco2)S(C)(=O)=O)c1	inactive
CCCCC(=O)NCc1ccc(F)cc1	inactive
Cc1cc(=O)oc2c1c(C)nn2-c1ccc(Cl)cc1	inactive
Cc1cc(C)nc(Nc2ncn[nH]2)n1	inactive
CS(=O)(=O)N1CCC(C(=O)N2CCN(c3ccccc3)CC2)CC1	inactive
COc1ccc(-c2nc3c(c4c2C[C@H](c2ccccc2)OC4)CN(C(=O)C2CC2)CC3)c(C)c1	0.398 µM (active)
CCN(CC)S(=O)(=O)c1ccc(N2CCCC2)c(NS(=O)(=O)c2cccs2)c1	0.282 µM (active)
CC(=O)c1ccc2c(c1)OCCOCCOc1ccc(C(C)=O)cc1OCCOCCO2	inactive
CCOC(=O)CN(C)S(=O)(=O)c1ccc(-c2cc(C(=O)OC)sc2C(F)(F)F)cc1	5.97 µM (active)
CC(=O)NC1C(OCc2ccccc2)OC(COC(C)=O)C(OC(C)=O)C1OC(C)=O (stereo not drawn)	inactive
